Screening results as filed in PubChem BioAssay.
LASV entry inh = Lassa virus entry inhibition. Lassa virus pseudotype entry inhibition, cell reporter. Potency, µM (series often up to 37.9 µM), most hits filed as inhibitors. hit rate 1.2% among 300,000. AID 540256; calls by dose curve; tested in HEK293 cells; also: nearly all actives have a fitted effect of over 50% in size
MARV entry inh = blocks Marburg virus binding to or entry into cells. Potency, µM (top dose mostly 37.8 µM), hits mostly inhibitors. hit rate 1.8% among 300,000. Marburg virus pseudotyped entry inhibition, cell reporter; calls by dose curve; tested in HEK293 cells
Cycloheximide cs = counter-screen for Shiga toxin inhibitors: cycloheximide protein synthesis inhibition; cell reporter, cycloheximide protein synthesis inhibition counterscreen; max response, %; hit rate 12% among 300,000; AID 2314; in the data active = max response mostly above about 13%, no sharp cut-off; inactive = mostly below about 14%; also: read at 38.3 µM for the half of the compounds with a filed dose
Vaccinia mCherry = inhibitors of vaccinia virus infection (mCherry reporter signal). Potency, µM (titrated, usually from 36.5 µM), usual class: inhibitors. AID 720579. Vaccinia virus mCherry reporter infection, fluorescence. hit rate 0.63% among 310,000; calls by dose curve; tested in A549 cells; also: nearly all actives have a fitted effect of over 35% in size
Shiga toxin inh = Shiga toxin inhibition; Vero cells, Shiga toxin protein synthesis inhibition reporter; hit rate 9.2% among 290,000; inhibition, % at 38.7 µM; in the data active = inhibition mostly above about 28%, no sharp cut-off; inactive = mostly below about 43%
Vaccinia Venus = inhibitors of vaccinia virus (Venus reporter); Vaccinia virus Venus reporter expression, fluorescence; Potency, µM (doses to about 36.5 µM), actives largely listed as inhibitors; hit rate 0.46% among 330,000; calls by dose curve; tested in A549 cells; also: nearly all actives have a fitted effect of over 30% in size
Numbers stand for hits; i = inactive; ? = inconclusive; nt = not tested or not shown; + = active, no number; [ ] = remark or other dose. Shown is part of a subset that was picked to be rich in hits.

SMILES	LASV entry inh	MARV entry inh	Cycloheximide cs	Vaccinia mCherry	Shiga toxin inh	Vaccinia Venus
CCNc1c(NC(=O)C2CCC(C)CC2)c(=O)oc2ccccc12 (stereo unspecified)	i	i	i	i	i	i
Cc1ccc(NC(=O)/C=C/c2ccc([N+](=O)[O-])s2)c(C)c1	?	?	22	i	+	i
C[C@H]1CN([C@@H](C)CO)S(=O)(=O)c2ccc(Br)cc2O[C@@H]1CN(C)C(=O)CCN1CCCCC1	nt	nt	nt	i	nt	i
C(=N\Nc1nncc2ccccc12)/c1ccccn1	1.12µM	?	32.8	10µM	56.5	?
O=C1C=C(NCCc2cc(Br)c(O)c(Br)c2)C(=O)c2ncccc21	2.8µM	?	nt	?	nt	?
COC(=O)C1CCN(CC(=O)Nc2cc(Cl)ccc2OC)CC1	nt	nt	i	nt	i	nt
CCOc1ccc(C(=O)Nc2cnn(Cc3ccc(Cl)c(Cl)c3)c2)cc1	?	?	i	nt	i	nt
O=C(O)Cc1sc(Nc2ccc(F)cc2)nc1-c1cccs1	?	?	30	i	60	i
CCCCCN(C(=O)CCC(=O)OCC(=O)N(CC#N)c1ccccc1)c1c(N)n(CCCC)c(=O)[nH]c1=O	i	?	nt	i	nt	i
CSCC(=O)NC1CCCc2c1cnn2-c1cc(F)cc(F)c1 (stereo unspecified)	nt	nt	14	nt	i	nt
O=C(c1ccccc1Cl)N1CCc2ccccc2C1	i	i	i	nt	i	nt
COc1c(O)ccc(/C=C(\C#N)c2nc3ccccc3[nH]2)c1[N+](=O)[O-]	i	i	40	i	64	i
CCCN(CCC)CCNC(=O)c1cc2c(-c3ccc(Cl)cc3)nn(C)c2s1	i	3.98µM	i	?	i	?
CC1CCN(C(=O)c2cc(-c3ccco3)on2)CC1	?	?	27	i	66	i
O=C1CCCC/C1=C\Nc1ccccc1C(=O)O	i	i	i	nt	i	nt
C[C@@H](OC(=O)N(C)Cc1ccccc1)[C@H]1O[C@]2(C)CCCC[C@H]1O2	nt	nt	nt	i	nt	i
COc1cccc(NC(=O)c2oc3ccccc3c2NC(=O)Cc2cccc(C)c2)c1	i	i	nt	i	nt	i
Cc1onc(-c2ccccc2)c1C(=O)Nc1ccc(S(=O)(=O)N2CCCCC2)cc1	i	i	i	i	i	i
Cc1cc(CNC(=O)Nc2ccc3c(c2)OCO3)nn1C	i	?	26.9	nt	60.7	nt
COc1cccc(NC(=O)COC(=O)c2nc3nccc(C)n3n2)c1	i	i	13.0	nt	i	nt
CC1C/C(=C\c2cccnc2)C(=O)/C(=C/c2cccnc2)C1 (stereo unspecified)	2.91µM	2.06µM	i	?	i	8.91µM
Cc1c(NC(=O)c2cccc(NC(=O)Cc3ccccc3Cl)c2)c(=O)n(-c2ccccc2)n1C	nt	nt	nt	i	nt	i
COCc1ccccc1C1=CC(=O)C[C@H](c2ccc(F)cc2)C1	nt	nt	nt	i	nt	i
Cc1ccc(NC(=O)C(=O)NN=C2CCCC2)cc1C	i	?	10	i	i	i
Cc1ccc(NC(=O)Cc2nc(CSc3nnc(-c4ccc5c(c4)OCO5)o3)cs2)cc1	i	i	i	nt	98.0	nt
SMILES	LASV entry inh	MARV entry inh	Cycloheximide cs	Vaccinia mCherry	Shiga toxin inh	Vaccinia Venus
O=C(NC1CCCC1)C(c1ccncc1)N(CCCN1CCOCC1)C(=O)c1ccc(-c2ccccc2)[nH]1 (stereo unspecified)	nt	nt	i	i	i	i
O=C(/C=C/c1ccco1)N/C(=C\c1ccccc1)C(=O)NCCc1nc2ccccc2[nH]1	i	i	i	i	37.0	i
COc1ccccc1N1CCN(c2nc(CNC(=O)c3ccc4c(c3)OCO4)nc3ccccc23)CC1	nt	nt	nt	i	nt	i
O=C(CNC(=O)c1ccc(Cl)cc1)OCC(=O)N1CCCC1	i	i	i	i	i	i
CCN(CC)C(=O)C(=O)N/N=C/c1cccs1	i	i	i	nt	i	i
CCCOc1ccc(C(=O)NNC(=S)NC(=O)c2ccco2)cc1	?	?	i	11µM	i	?
CCCc1ccc(C(=O)Cn2nc(C(=O)O)c3ccccc3c2=O)cc1	i	?	i	i	i	?
COc1cc(/C=C/c2cncc(/C=C/c3cc(OC)c(OC)c(OC)c3)c2)cc(OC)c1OC	nt	nt	nt	i	nt	i
Cc1cccc(OCC(=O)Nc2ccc3nc(C)sc3c2)c1	nt	nt	i	i	63	i
C/C(=N\Nc1cccc2cccnc12)c1ccc(C)cc1	nt	nt	31.5	nt	93.4	nt
Clc1ccc(-c2nnc(N3CCCC3)nn2)cc1	?	?	34	nt	145	nt
Cc1ccc(CN2CCCn3nc(C(=O)NC(C)C)cc3C2=O)cc1	?	nt	nt	i	nt	i
Cc1ccc(SCc2cn3c(C)cc(C)nc3n2)cc1	i	?	23	i	70	i
O=C(Nc1ccc(Oc2ccccc2)nc1)C1CCCCN1Cc1ccc(OCCO)cc1 (stereo unspecified)	nt	nt	22.4	nt	i	nt
COC(=O)c1ccc2c(=O)[nH]c(CCl)nc2c1	?	13µM	i	i	i	i
COc1cc(C)ccc1OCCCCN1CC(C)OC(C)C1 (stereo unspecified)	i	?	i	i	i	?
O=C(COc1ccc2c(c1)OCO2)NC12CC3CC(CC(C3)C1)C2	i	i	17	i	44	i
CN1CCN(C(=O)c2ccc(COc3ccc(C(C)(C)C)cc3)o2)CC1	i	i	49	nt	65	i
Nc1ccccc1N=c1ssnc1Cl	i	i	i	i	55	i
COc1ccccc1C(=O)Nc1c(-c2ccccc2)nc2ccccn12	i	i	i	i	i	i
Cc1onc(-c2ccccc2Cl)c1-c1nc(-c2ccccn2)no1	?	?	i	i	i	i
COc1ccccc1NC(=O)NNC(=O)COc1ccc2ccccc2c1	nt	nt	24	nt	i	nt
O=C(CCC1CCCC1)Nc1cccc(Cc2ccncc2)c1	i	i	i	i	i	i
C=C1/C(=C\C=C2/CCC[C@]3(C)[C@@H]([C@H](C)CCCC(C)(C)O)CC[C@@H]23)C[C@@H](O)C[C@@H]1O	nt	nt	i	nt	i	nt
Cc1nc(-c2ccc([N+](=O)[O-])cc2)nc2[nH]ccc(=O)c12	nt	nt	30	nt	i	nt
SMILES	LASV entry inh	MARV entry inh	Cycloheximide cs	Vaccinia mCherry	Shiga toxin inh	Vaccinia Venus
CC(=O)Nc1cccc(OCc2cccc([N+](=O)[O-])c2)c1	i	i	nt	?	nt	i
O=C1CCC(O)CCN1CCSc1ccccc1 (stereo unspecified)	nt	nt	34	i	50	i
CCN(CC)Cc1c(O)ccc2c(=O)c(-c3ccccc3)coc12	nt	nt	31.0	nt	nt	nt
Cc1ccc(/C=N/NC(=O)c2ccncc2)s1	i	i	i	i	i	i
CC(=O)N1CCc2ccccc2C1CC(=O)O (stereo unspecified)	i	i	i	i	i	i
O=Nc1ccc(O)c2ncccc12	nt	nt	55.7	nt	44.2	nt
O=C(CNc1ccc(Br)cc1)c1ccccc1	i	i	18	nt	i	nt
Cc1cc(C(=O)N/N=C/C=C/c2ccccc2)c(C)o1	i	i	i	i	i	i
CCN(CC)S(=O)(=O)c1cc(C)ccc1NC(=S)Nc1cccnc1	?	11µM	i	i	i	i
CCC(=O)Nc1nc2ccc(NC(=O)COc3ccccc3)cc2s1	i	?	i	i	i	i
S=C(NCc1ccco1)NCc1ccco1	i	i	nt	i	nt	i
